{"source": "PubChem BioAssay (NCATS)", "key": {"[1]": {"molecular_target": "Calcium and integrin-binding protein 1 (Homo sapiens) (UniProt Q99828)", "sequence (Q99828 whole entry, looked up)": "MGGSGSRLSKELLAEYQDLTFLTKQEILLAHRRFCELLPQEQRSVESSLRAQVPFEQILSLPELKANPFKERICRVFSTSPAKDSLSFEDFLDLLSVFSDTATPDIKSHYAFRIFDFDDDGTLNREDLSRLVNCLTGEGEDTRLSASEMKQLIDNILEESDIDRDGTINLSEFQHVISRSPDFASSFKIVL", "experiment": "Primary qHTS for Identification of Calcium Integrin Binding Protein 1 (CIB1) Competitor (AID 1508620);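 further: GST tagged CIB1 binding a fluorescein labelled alphaIIb integrin peptide tracer; top concentration of the series differs between compounds; on the % scale 0 is the no-effect control and ±100 the full control effect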", "method_in_brief": "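CIB1-GST (1 uM final) and compound incubated 15 min at room temperature before adding FITC-alphaIIb peptide tracer (100 nM final). Competition for binding read by fluorescence polarization (ex 480, em 540) after another 15 min at room temperature.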"}, "[2]": {"molecular_target": "Rap guanine nucleotide exchange factor 3 (Homo sapiens) (UniProt O95398)", "sequence (O95398 whole entry, looked up)": "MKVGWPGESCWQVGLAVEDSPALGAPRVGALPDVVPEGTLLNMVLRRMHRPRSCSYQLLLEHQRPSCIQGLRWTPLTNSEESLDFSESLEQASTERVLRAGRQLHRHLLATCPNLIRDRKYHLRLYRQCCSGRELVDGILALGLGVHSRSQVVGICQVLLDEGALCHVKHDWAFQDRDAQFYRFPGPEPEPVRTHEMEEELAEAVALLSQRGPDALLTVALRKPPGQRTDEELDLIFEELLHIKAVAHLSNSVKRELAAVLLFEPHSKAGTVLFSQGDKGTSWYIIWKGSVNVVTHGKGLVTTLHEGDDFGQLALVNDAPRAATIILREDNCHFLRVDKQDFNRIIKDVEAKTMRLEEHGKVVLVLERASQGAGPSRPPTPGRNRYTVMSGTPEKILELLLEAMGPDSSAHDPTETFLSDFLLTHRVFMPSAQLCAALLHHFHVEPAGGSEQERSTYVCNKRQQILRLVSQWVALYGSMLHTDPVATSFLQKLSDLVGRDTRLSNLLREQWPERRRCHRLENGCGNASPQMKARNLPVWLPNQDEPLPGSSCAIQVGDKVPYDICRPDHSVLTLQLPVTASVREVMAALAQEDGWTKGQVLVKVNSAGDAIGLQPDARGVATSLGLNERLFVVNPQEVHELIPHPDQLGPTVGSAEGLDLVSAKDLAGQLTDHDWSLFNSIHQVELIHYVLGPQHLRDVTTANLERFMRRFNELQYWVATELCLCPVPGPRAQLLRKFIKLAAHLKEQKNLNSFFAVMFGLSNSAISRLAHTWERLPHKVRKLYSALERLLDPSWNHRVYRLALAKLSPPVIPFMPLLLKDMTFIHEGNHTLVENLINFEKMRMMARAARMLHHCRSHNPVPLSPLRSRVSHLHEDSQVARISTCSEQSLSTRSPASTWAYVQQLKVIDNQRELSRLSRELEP", "experiment": "Confirmatory qHTS for agonist of cAMP-regulated guanine nucleotide exchange factor 3 (EPAC1) (AID 1645881);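 further: EPAC1 catalysed release of BODIPY-GDP from Rap1B seen as fluorescence loss; nearly all actives have a fitted effect of over 75% in size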"}, "[3]": {"molecular_target": "Rap guanine nucleotide exchange factor 4 (Homo sapiens) (UniProt Q8WZA2)", "sequence (Q8WZA2 whole entry, looked up)": "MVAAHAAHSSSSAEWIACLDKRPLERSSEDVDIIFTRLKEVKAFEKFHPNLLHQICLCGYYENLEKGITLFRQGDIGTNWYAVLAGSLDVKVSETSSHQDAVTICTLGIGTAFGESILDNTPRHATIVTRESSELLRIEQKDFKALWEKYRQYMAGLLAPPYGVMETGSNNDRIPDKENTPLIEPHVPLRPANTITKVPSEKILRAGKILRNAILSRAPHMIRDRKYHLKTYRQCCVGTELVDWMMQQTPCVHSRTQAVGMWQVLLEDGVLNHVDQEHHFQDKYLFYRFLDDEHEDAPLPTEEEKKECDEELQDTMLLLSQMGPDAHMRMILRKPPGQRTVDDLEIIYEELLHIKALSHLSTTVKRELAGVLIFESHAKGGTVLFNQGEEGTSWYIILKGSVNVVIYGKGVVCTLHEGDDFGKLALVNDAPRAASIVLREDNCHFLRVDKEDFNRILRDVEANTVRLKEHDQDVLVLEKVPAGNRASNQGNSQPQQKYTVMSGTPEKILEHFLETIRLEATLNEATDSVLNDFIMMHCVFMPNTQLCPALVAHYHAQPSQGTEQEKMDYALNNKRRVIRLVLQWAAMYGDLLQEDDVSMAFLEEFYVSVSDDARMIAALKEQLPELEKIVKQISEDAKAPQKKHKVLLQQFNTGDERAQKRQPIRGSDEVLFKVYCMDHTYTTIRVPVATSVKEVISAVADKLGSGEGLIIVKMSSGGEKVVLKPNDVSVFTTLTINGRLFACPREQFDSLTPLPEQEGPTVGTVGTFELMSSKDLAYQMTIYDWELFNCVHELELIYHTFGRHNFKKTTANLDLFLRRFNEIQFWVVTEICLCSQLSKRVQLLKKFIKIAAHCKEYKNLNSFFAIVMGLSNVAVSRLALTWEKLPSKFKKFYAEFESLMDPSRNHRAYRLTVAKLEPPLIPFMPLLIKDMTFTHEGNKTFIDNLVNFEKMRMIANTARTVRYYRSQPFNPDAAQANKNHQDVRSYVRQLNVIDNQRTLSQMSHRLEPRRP", "experiment": "Confirmatory qHTS for agonist of cAMP-regulated guanine nucleotide exchange factor 4 (EPAC2) (AID 1645884);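 further: nucleotide exchange releases bodipy-GDP from Rap1 and this lowers its fluorescence; on the % scale 0 is the no-effect control and ±100 the full control effect; nearly all actives have a fitted effect of over 65% in size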"}, "[4]": {"molecular_target": "Rap guanine nucleotide exchange factor 4 (Homo sapiens) (UniProt Q8WZA2)", "experiment": "Confirmatory qHTS for antagonist of cAMP-regulated guanine nucleotide exchange factor 4 (EPAC2) (AID 1645885); further: nearly all actives have a fitted effect of over 25% in size; further: potency means the concentration at half of the fitted maximal effect; on activity change, negative = inhibition: on the % scale 0 is the no-effect control and ±100 the full control effect"}, "[5]": {"molecular_target": "Rap guanine nucleotide exchange factor 3 (Homo sapiens) (UniProt O95398)", "experiment": "Counterscreen qHTS for antagonist of cAMP-regulated guanine nucleotide exchange factor 3 (EPAC1) (AID 1645888); further: % of control where 0% means no effect", "method_in_brief": "(§1)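 Rap1B-BODIPY-GDP 250 nM + GDP 50 uM; cpds 7-pt, final 9.74 nM–152 uM (activator mode) or from 7.32 nM upwards (inhibitor mode); RT; FI 480/540 nm at 5 and 30 min, then ± cAMP, reread.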"}, "[6]": {"molecular_target": "Rap guanine nucleotide exchange factor 3 (Homo sapiens) (UniProt O95398)", "experiment": "Counterscreen qHTS for agonist of cAMP-regulated guanine nucleotide exchange factor 3 (EPAC1) (AID 1645889)", "method_in_brief": "as §1"}, "[7]": {"molecular_target": "DNA repair nuclease/redox regulator APEX1 (Homo sapiens) (UniProt P27695)", "experiment": "Confirmation qHTS Assay for Inhibitors of the Human Apurinic/apyrimidinic Endonuclease 1 (APE1) (AID 2572)", "conditions": "purified APE1, fluorogenic abasic-site DNA cleavage", "method_in_brief": "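15 min RT compound–APE1 preincubation → add 50 nM final THF-abasic TAMRA/BHQ-2 dsDNA → immediate kinetic read, 3 × 60 s, Ex 525/Em 598 → Δ fluorescence (read 3 − read 1).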"}, "[8]": {"molecular_target": "Tyrosyl-DNA phosphodiesterase 1 (Homo sapiens) (UniProt Q9NUW8)", "experiment": "Confirmation Assay for Inhibitors of Tyrosyl-DNA Phosphodiesterase (TDP1) (AID 489007)", "conditions": "recombinant human TDP1 enzymatic activity, dose-response", "method_in_brief": "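Confirmation of primary-screen follow-ups in a qHTS format. Substrate cleavage by Tdp1 (1 nM) of a 3'-phosphotyrosine-FITC, 5'-biotin oligo (15 nM) was monitored as decreased AlphaScreen signal after a 5 min room-temperature reaction.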"}, "[9]": {"molecular_target": "Lethal(3)malignant brain tumor-like protein 1 (Homo sapiens) (UniProt Q9Y468)", "experiment": "qHTS Assay for the Inhibitors of L3MBTL1: Hit Validation (AID 540279)", "conditions": "L3MBTL1 methyl-lysine binding inhibition, biochemical qHTS", "method_in_brief": "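AlphaScreen displacement: 50 nM L3MBTL1 bound to 75 nM biotin-H3K9me1 peptide for 30 min, compound added for 30 min at room temperature, then beads at 10 ug/mL final for 30 min in the dark. Cefsulodin titration served as intraplate control.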"}, "[10]": {"experiment": "qHTS Assay for the Inhibitors of L3MBTL1: Hit Validationin AlphaScreen Counterscreen (AID 602224)", "method_in_brief": "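Using a biotin-His6 bridge (1 nM) between streptavidin donor and Ni-chelate acceptor beads at 10 ug/mL each, hit compounds were checked for assay-technology artifacts; activity here flags false positives from the primary screen.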"}, "[11]": {"molecular_target": "Phosphoglycerate kinase, glycosomal (Trypanosoma brucei brucei) (UniProt P07378)", "experiment": "qHTS for inhibitors of Phosphogylcerate Kinase: Hit Validation Screen (AID 686980)", "conditions": "TbPGK coupled GAPDH assay, Kinase-Glo luminescence", "method_in_brief": "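Luminescent ATP detection (Kinase-Glo Plus) follows a 60-minute room-temperature incubation, with wells lacking PGK as controls. Buffer: 100 mM TEA (pH 7.6), 5 mM MgCl2, 0.01% Tween-20. Coupling enzyme GAPDH (100 nM final) supplies unstable 1,3-BPG in-well.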"}, "[12]": {"molecular_target": "DNA polymerase iota (Homo sapiens) (UniProt Q9UNA4)", "sequence (Q9UNA4 whole entry, looked up)": "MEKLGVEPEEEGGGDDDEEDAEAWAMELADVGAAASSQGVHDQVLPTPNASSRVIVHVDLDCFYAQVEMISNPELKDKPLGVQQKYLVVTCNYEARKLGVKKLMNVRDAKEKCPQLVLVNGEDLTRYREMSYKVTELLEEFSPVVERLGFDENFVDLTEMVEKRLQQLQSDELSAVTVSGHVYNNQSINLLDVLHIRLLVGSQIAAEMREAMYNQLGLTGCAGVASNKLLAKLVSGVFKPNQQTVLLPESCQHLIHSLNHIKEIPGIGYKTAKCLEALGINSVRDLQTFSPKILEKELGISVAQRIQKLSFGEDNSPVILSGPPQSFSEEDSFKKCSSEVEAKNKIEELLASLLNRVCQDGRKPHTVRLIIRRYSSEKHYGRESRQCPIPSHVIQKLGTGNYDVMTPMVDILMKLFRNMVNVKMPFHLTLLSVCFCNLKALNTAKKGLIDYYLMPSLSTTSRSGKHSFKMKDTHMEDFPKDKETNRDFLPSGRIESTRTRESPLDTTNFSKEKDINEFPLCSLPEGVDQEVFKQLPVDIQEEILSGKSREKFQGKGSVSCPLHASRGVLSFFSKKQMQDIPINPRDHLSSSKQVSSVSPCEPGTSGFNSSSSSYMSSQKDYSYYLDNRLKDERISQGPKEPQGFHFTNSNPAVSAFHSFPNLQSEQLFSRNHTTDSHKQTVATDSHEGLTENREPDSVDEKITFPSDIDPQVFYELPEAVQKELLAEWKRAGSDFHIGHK", "experiment": "qHTS for Inhibitors of Polymerase Iota: Confirmatory Assay for Cherry-picked Compounds (AID 720496)", "conditions": "Pol iota primer extension, TAMRA/BHQ fluorescence", "method_in_brief": "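Read-out is TAMRA fluorescence (525 nm excitation, 598 nm emission) at 0 and 10 min. It reflects strand displacement from a BHQ-2-quenched template by 10 nM Pol iota, with 50 nM final substrate after 15 min compound preincubation.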"}, "[13]": {"molecular_target": "Bifunctional 3'-5' exonuclease/ATP-dependent helicase WRN (Homo sapiens) (UniProt Q14191)", "experiment": "qHTS for Inhibitors of WRN Helicase: Confirmatory Assay for Cherry-picked Compounds. (AID 720497)", "conditions": "WRN helicase DNA unwinding, fluorescence kinetic", "method_in_brief": "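Helicase activity is tracked as a kinetic fluorescence signal (excitation 525 nm, emission 598 nm) after 100 nM forked duplex DNA and 2 mM ATP are added to 20 nM WRN that has been preincubated 15 min with compound at room temperature.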"}, "[14]": {"experiment": "qHTS for Inhibitors of WRN Helicase: Thiazole Orange DNA Binding Counterscreen (AID 720499)", "method_in_brief": "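After pintool transfer of compounds into a thiazole orange/DNA mixture (100 nM and 50 nM respectively) and 15 min at room temperature, plates were imaged for fluorescence at 530 nm emission, 480 nm excitation.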"}, "[15]": {"molecular_target": "DNA polymerase kappa (Homo sapiens) (UniProt Q9UBT6)", "experiment": "qHTS for Inhibitors of Polymerase Kappa: Confirmatory Assay for Cherry-picked Compounds (AID 720501)", "conditions": "purified Pol-kappa, fluorescent strand-displacement substrate", "method_in_brief": "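Strand-displacement fluorescence read-out: TAMRA reporter released from a BHQ-2-quenched template, measured at 525/598 nm over a 10 min kinetic window. Substrate was 50 nM final; enzyme was 10 nM Pol-kappa, preincubated 15 min at room temperature with compound.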"}, "[16]": {"molecular_target": "DNA polymerase eta (Homo sapiens) (UniProt Q9Y253)", "experiment": "qHTS for Inhibitors of Polymerase Eta: Confirmatory Assay for Cherry-picked Compounds (AID 720502)", "conditions": "Pol eta primer extension, TAMRA/BHQ fluorescence, 10 min", "method_in_brief": "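Quenched-fluorescence replication assay: 10 nM Pol eta, 50 nM substrate final, 15 min compound preincubation at room temperature, 10 min kinetic reaction read at 525/598 nm.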"}, "[17]": {"molecular_target": "RecQ-like DNA helicase BLM (Homo sapiens) (UniProt P54132)", "sequence (P54132 whole entry, looked up)": "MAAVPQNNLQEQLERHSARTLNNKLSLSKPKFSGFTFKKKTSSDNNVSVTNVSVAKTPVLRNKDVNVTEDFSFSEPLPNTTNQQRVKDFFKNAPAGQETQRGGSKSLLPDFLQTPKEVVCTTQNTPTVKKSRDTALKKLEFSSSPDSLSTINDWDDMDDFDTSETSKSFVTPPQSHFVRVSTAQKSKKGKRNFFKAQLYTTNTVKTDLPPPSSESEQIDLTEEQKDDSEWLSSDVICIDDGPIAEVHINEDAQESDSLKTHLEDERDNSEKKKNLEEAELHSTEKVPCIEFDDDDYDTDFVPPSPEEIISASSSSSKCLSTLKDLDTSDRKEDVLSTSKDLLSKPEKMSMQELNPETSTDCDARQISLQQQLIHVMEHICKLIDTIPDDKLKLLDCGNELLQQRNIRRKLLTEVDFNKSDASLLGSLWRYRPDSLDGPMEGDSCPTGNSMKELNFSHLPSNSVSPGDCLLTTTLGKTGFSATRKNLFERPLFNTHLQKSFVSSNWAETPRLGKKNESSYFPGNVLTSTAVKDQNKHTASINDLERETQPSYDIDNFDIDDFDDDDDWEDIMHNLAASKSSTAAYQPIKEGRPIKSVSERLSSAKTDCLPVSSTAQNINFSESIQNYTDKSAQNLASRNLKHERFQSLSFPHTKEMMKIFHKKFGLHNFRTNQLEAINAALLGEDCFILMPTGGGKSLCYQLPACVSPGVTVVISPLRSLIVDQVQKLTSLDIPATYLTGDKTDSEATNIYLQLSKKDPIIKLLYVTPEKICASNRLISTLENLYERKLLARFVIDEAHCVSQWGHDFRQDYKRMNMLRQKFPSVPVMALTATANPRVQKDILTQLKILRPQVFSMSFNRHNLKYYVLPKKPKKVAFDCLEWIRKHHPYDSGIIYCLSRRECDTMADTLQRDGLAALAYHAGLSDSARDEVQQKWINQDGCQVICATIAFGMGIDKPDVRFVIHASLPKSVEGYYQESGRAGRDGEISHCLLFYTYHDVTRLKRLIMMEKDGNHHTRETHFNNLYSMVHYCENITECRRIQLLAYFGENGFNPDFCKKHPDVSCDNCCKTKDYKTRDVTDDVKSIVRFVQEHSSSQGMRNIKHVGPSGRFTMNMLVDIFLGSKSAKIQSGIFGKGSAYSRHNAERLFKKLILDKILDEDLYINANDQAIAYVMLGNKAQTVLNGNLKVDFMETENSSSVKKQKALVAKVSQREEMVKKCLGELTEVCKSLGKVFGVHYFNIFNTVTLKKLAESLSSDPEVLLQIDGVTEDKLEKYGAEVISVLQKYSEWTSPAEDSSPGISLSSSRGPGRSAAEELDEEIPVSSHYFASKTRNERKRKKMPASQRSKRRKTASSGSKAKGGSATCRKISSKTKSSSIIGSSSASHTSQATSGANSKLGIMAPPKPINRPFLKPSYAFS", "experiment": "qHTS for Inhibitors of WRN Helicase: BLM Helicase Counterscreen for WRN Inhibitors (AID 720503)", "conditions": "Recombinant BLM helicase DNA unwinding, red fluorescence", "method_in_brief": "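Steps: compounds added to 1 nM BLM in pH 8.0 Tris buffer with 2 mM MgCl2; 15 min room-temperature incubation; substrates added (100 nM DNA, 2 mM ATP final); discontinuous kinetic fluorescence measurement, reads spaced 15 min.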"}, "[18]": {"experiment": "AP1 Signaling Pathway (AID 357; active means well fitted curve in either direction with a large enough effect, not every such curve was filed as active)", "conditions": "ME-180 AP-1-bla reporter, EGF-induced, beta-lactamase ratio, 5 h; at 7.69 µM (top of the series) unless noted", "method_in_brief": "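Beta-lactamase reporter under AP-1 response element, ME-180 background. Stimulus: EC50 EGF. Compound exposure 5 h, 37 °C. Detection: CCF4, 2.5 h RT, 460/530 nm. Values: AC50 from titration.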"}, "[19]": {"experiment": "NFAT Signaling Pathway (AID 444; active means well fitted curve in either direction with a large enough effect, not every such curve was filed as active)", "conditions": "Jurkat NFAT-bla M1, carbachol, beta-lactamase ratio, 5 h; at 7.69 µM (top of the series) unless noted", "method_in_brief": "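Read-out: CCF4 FRET ratio (460 nm/530 nm) after 1 h RT dye loading, used for %activity and AC50 from titration series. Cells: Jurkat NFAT-β-lactamase/M1 line, treated with compound plus 1 uM carbachol for 5 h, 37 °C.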"}, "[20]": {"experiment": "Stat Signaling Pathway (AID 446; active means well fitted curve in either direction with a large enough effect, not every such curve was filed as active)", "conditions": "ME-180 SIE beta-lactamase reporter, IL-6 stimulated, 5 h; at 7.69 µM (top of the series) unless noted", "method_in_brief": "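IL-6/STAT signaling read in ME-180 cells via an SIE beta-lactamase reporter. Stimulus was 40 pM IL-6 (its AC50) for 5 hrs, so both activation and inhibition register.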"}, "[21]": {"molecular_target": "Glucocorticoid receptor (Homo sapiens) (UniProt P04150)", "sequence (P04150 whole entry, looked up)": "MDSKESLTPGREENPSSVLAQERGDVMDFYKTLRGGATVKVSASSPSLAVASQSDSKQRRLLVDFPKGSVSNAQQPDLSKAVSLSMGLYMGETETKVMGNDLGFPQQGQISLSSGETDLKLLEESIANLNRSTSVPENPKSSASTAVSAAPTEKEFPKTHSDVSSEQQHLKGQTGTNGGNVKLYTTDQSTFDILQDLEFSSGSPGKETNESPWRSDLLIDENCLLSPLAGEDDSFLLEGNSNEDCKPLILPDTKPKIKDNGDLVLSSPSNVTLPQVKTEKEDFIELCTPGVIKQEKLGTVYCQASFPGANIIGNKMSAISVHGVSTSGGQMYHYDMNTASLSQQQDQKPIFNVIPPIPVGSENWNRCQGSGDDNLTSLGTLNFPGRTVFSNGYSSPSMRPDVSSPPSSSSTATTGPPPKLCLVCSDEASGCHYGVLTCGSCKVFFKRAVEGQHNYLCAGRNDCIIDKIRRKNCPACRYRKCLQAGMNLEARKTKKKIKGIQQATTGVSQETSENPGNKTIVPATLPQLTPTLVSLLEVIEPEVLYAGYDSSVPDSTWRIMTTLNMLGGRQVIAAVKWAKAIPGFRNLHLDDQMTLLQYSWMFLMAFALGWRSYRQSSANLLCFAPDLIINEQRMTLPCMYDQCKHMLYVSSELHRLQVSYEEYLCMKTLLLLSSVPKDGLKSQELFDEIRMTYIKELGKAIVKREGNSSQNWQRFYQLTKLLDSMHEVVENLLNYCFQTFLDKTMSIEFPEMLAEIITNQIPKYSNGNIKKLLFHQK", "experiment": "GR-GFP Redistribution (AID 450;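 active means compounds whose dose series gives a full or clear partial fitted curve of increased nuclear translocation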)", "conditions": "U2OS GR-GFP nuclear translocation, laser cytometry, 2 h"}}, "note": "A number with no mark means an inactive call. Results filed as inconclusive are left out. Some of the results follow. Activity calls are given as the source filed them. Unless noted, the call rests on the fitted dose curve; in most records, active means well fitted curve in the direction sought with a large enough effect; inconclusive means small, poorly fitted or top-dose-only effect, or another doubt; inactive means no such curve, though single readings can be large; an effect the other way counts as inactive or inconclusive.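 Wherever activity, negative = inhibition is given: ME-180 cervical cancer cells given 40 pM IL-6 alongside compound; on the % scale 0 is the no-effect control and ±100 the full control effect.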", "data": [{"smiles": "CC(=O)NC(c1cc(Cl)c2ccccc2c1O)C(C)C", "note": "(centres undefined)", "values": [{"measurement": "Potency", "setting": "[1]", "value": "inactive"}, {"measurement": "outcome", "setting": "[2]", "value": "inactive"}, {"measurement": "activation", "setting": "[3]", "value": "9.17% [at 17.1 µM]"}, {"measurement": "activity change, negative = inhibition", "setting": "[4]", "value": "-39.3% [at 12.7 µM]"}, {"measurement": "outcome", "setting": "[5]", "value": "inactive"}, {"measurement": "activation", "setting": "[6]", "value": "8.27% [at 30.8 µM]"}]}, {"smiles": "O=C(CSc1nnc(-c2cccc(S(=O)(=O)N3CCCC3)c2)n1-c1ccccc1)Nc1ccc(C(=O)O)cc1", "values": [{"measurement": "Potency", "setting": "[1]", "value": "inactive"}, {"measurement": "outcome", "setting": "[2]", "value": "inactive"}, {"measurement": "activation", "setting": "[3]", "value": "-2.44% [at 17.1 µM]"}, {"measurement": "activity change, negative = inhibition", "setting": "[4]", "value": "-11.1% [at 12.7 µM]"}, {"measurement": "outcome", "setting": "[5]", "value": "inactive"}]}, {"smiles": "Cc1ccccc1NC(=O)CN1C(=O)N/C(=C\\c2cccn2-c2cccc(C(=O)O)c2)C1=O", "values": [{"measurement": "Potency", "setting": "[7]", "value": "28.2 µM (active)"}, {"measurement": "Potency", "setting": "[8]", "value": "1.78 µM (active)"}, {"measurement": "Potency", "setting": "[9]", "value": "1.5 µM (active)"}, {"measurement": "outcome", "setting": "[10]", "value": "inactive"}, {"measurement": "Potency", "setting": "[11]", "value": "5.8 µM (active)"}, {"measurement": "Potency", "setting": "[12]", "value": "16.8 µM (active)"}, {"measurement": "Potency", "setting": "[13]", "value": "6.07 µM (active)"}, {"measurement": "outcome", "setting": "[14]", "value": "inactive"}, {"measurement": "Potency", "setting": "[15]", "value": "2.99 µM (active)"}, {"measurement": "Potency", "setting": "[16]", "value": "16.9 µM (active)"}, {"measurement": "Potency", "setting": "[17]", "value": "7.64 µM (active)"}, {"measurement": "Potency", "setting": "[1]", "value": "inactive"}]}, {"smiles": "CNc1oc(-c2cccs2)nc1C#N", "values": [{"measurement": "activity change, negative = inhibition", "setting": "[18]", "value": "3.62% [at 17.2 µM]"}, {"measurement": "activity change, negative = inhibition", "setting": "[19]", "value": "11.4% [at 17.2 µM]"}, {"measurement": "activity, negative = inhibition", "setting": "[20]", "value": "-2.1% [at 17.2 µM]"}, {"measurement": "Potency", "setting": "[21]", "value": "> 20.6", "unit": "µM"}, {"measurement": "Potency", "setting": "[1]", "value": "inactive"}]}, {"smiles": "CCC(=O)NC(c1ccco1)c1cc(Cl)c2ccccc2c1O", "note": "(centres undefined)", "values": [{"measurement": "Potency", "setting": "[1]", "value": "inactive"}, {"measurement": "outcome", "setting": "[2]", "value": "inactive"}, {"measurement": "outcome", "setting": "[3]", "value": "inactive"}, {"measurement": "Potency", "setting": "[4]", "value": "53.6 µM (active)"}, {"measurement": "outcome", "setting": "[5]", "value": "inactive"}, {"measurement": "outcome", "setting": "[6]", "value": "inactive"}]}]}
